# From PubChem BioAssay AID2490 (National Center for Advancing Translational Sciences (NCATS), 2010)
# Calls of active or inactive are those of the source. Calls come from the whole dose curve.
# Target: Thyroid hormone receptor beta (Homo sapiens) (UniProt P10828)
# Assay: Secondary Confirmation Assay for Inhibitors of the Interaction of Thyroid Hormone Receptor and Steroid Receptor Coregulator 2, Texas Red Fluoroprobe
# Conditions: TRb LBD / Texas Red SRC2 peptide fluorescence polarization
# Description: NIH Molecular Libraries Probe Production Network [MLPCN] NIH Chemical Genomics Center [NCGC] MLPCN Grant: DK058080 Assay Provider: R. Kip Guy, St. Jude Children's Research Hospital NCGC Assay Overview: Thyroid receptor (TR) regulates many homeostatic processes including basal metabolism, cardiovascular function, body weight, and lipid trafficking. TR modulators are potential therapeutics for obesity and hyperlipidemias but current thyroid analogs have undesirable side effects, particularly cardiac stimulation. To identify inhibitors that specifically prevent the interaction of TR with the steroid receptor coregulator 2 (SRC2), a fluorescence polarization assay was screened (Arnold et al., 2006). This assay detects the interaction of the ligand-binding domain of human TRb with a Texas Red labeled SRC2 peptide, corresponding to a 20 amino acid region of the nuclear receptor interaction domain. Small molecule inhibitors that block the interaction of TR and SRC2 are detected by a decrease in fluorescence polarization.
# NCGC Assay Protocol Summary: Twenty uL/well 0.6 uM TRb and 20 nM Texas Red labeled SRC2-2 in protein buffer (20mM Tris hydrochloride, pH 7.4, 100mM NaCl, 10% glycerol, 1mM EDTA, 0.01% NP-40, 1mM DTT, 1uM T3 and 4% DMSO) was dispensed into black solid 384-well plates (Costar 3710) using a Biomek FX (Beckman Coulter) liquid handling system. Following transfer of 260 nL compound (ranging from 7 nM to 130 uM), the plates were incubated 3 hr at ambient temperature. The plates were read by an Envision (Perkin Elmer) to detect fluorescence polarization of SRC2 Texas Red (555 nm excitation and 632 nm emission). Arnold, L. A.; Estebanez-Perpina, E.; Togashi, M.; Shelat, A.; Ocasio, C. A.; McReynolds, A. C.; Nguyen, P.; Baxter, J. D.; Fletterick, R. J.; Webb, P.; Guy, R. K. A high-throughput screening method to identify small molecule inhibitors of thyroid hormone receptor coactivator binding. Sci STKE 2006, p 13.
# Thyroid hormone receptor beta (Homo sapiens), sequence (P10828 whole entry, looked up): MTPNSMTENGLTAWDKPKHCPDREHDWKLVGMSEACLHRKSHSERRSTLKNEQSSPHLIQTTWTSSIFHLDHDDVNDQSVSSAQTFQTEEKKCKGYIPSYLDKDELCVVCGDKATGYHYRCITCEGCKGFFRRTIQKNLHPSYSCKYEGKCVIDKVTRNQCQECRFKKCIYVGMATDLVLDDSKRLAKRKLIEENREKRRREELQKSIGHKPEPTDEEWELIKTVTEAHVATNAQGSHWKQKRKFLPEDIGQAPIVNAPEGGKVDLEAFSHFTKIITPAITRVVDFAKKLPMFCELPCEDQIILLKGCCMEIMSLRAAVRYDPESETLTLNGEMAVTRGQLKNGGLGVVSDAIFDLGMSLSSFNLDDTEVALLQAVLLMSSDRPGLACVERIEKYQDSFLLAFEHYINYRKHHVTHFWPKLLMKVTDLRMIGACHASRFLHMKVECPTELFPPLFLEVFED
SMILES,Potency,outcome
CS(=O)(=O)c1ccc(C(=O)OCC(=O)N2CCCc3ccccc32)cc1[N+](=O)[O-],2.3 µM (active),–
CS(=O)(=O)c1ccc(C(=O)OCC(=O)N2CCCCC2)cc1[N+](=O)[O-],20.5 µM (active),–
CS(=O)(=O)c1ccc(C(=O)OCC(=O)Nc2ccc(OC(F)(F)F)cc2)cc1[N+](=O)[O-],–,inactive
CC1CCCCN1C(=O)COC(=O)c1ccc(S(C)(=O)=O)c([N+](=O)[O-])c1 (stereo not given),11.5 µM (active),–
O=C(COC(=O)c1ccc(Cl)c([N+](=O)[O-])c1)NC1C2CC3CC(C2)CC1C3 (stereo not given),–,inactive
CC(=O)c1cccc(NC(=O)COC(=O)c2ccc(S(C)(=O)=O)c([N+](=O)[O-])c2)c1,–,inactive
CC1CCN(C(=O)C(C)OC(=O)c2ccc(S(C)(=O)=O)c([N+](=O)[O-])c2)CC1 (stereo not given),6.4 µM (active),–
CC(=O)N1CCN(C(=O)COC(=O)c2ccc([S+](C)(=O)[O-])c([N+](=O)[O-])c2)CC1,–,inactive
CC1(C)C2CCC1(C)C(NC(=O)COC(=O)c1ccc(S(C)(=O)=O)c([N+](=O)[O-])c1)C2 (stereo not given),4.3 µM (active),–
O=C(COC(=O)c1ccc(F)c([N+](=O)[O-])c1)NC1C2CC3CC(C2)CC1C3 (stereo not given),14.3 µM (active),–
O=C(COC(=O)c1cc([N+](=O)[O-])ccc1F)NC1C2CC3CC(C2)CC1C3 (stereo not given),–,inactive
C#CCNC(=O)COC(=O)c1ccc(S(C)(=O)=O)c([N+](=O)[O-])c1,–,inactive
CC(=O)Nc1cccc(C(=O)OCC(=O)NC(=O)C2CCCCC2)c1,–,inactive
CCCC1CCN(C(=O)COC(=O)c2ccc(S(C)(=O)=O)c([N+](=O)[O-])c2)CC1,3.3 µM (active),–
CCC(OC(=O)c1ccc(S(C)(=O)=O)c([N+](=O)[O-])c1)C(=O)NC1C2CC3CC(C2)CC1C3 (stereo not given),1.1 µM (active),–
CS(=O)(=O)c1ccc(C(=O)OCC(=O)N2CCOCC2)cc1[N+](=O)[O-],–,inactive
CN(C(=O)COC(=O)c1ccc(S(C)(=O)=O)c([N+](=O)[O-])c1)c1ccccc1,1.6 µM (active),–
Cn1cccc1C(=O)NC(=O)COC(=O)c1ccc(S(C)(=O)=O)c([N+](=O)[O-])c1,38.4 µM (active),–
Cc1ccc(-c2csc(-c3ccc(S(C)(=O)=O)c([N+](=O)[O-])c3)n2)cc1,36.8 µM (active),–
COc1cccc(CNC(=O)COC(=O)c2ccc(S(C)(=O)=O)c([N+](=O)[O-])c2)c1,64.6 µM (active),–

SMILES,Potency,outcome
CS(=O)(=O)c1ccc(C(=O)NCC(=O)NC2C3CC4CC(C3)CC2C4)cc1[N+](=O)[O-] (stereo not given),11.3 µM (active),–
O=C(COC(=O)c1cccc([N+](=O)[O-])c1)NC1C2CC3CC(C2)CC1C3 (stereo not given),–,inactive
Cc1ccccc1NC(=O)COC(=O)c1ccc(S(C)(=O)=O)c([N+](=O)[O-])c1,–,inactive
Cc1ccc(F)cc1NC(=O)COC(=O)c1ccc(S(C)(=O)=O)c([N+](=O)[O-])c1,–,inactive
C#CC1(NC(=O)COC(=O)c2ccc(S(C)(=O)=O)c([N+](=O)[O-])c2)CCCCC1,9.2 µM (active),–
CC(OC(=O)c1ccc(S(C)(=O)=O)c([N+](=O)[O-])c1)C(=O)NC12CC3CC(CC(C3)C1)C2 (stereo not given),2.1 µM (active),–
CN1CCN(C(=O)COC(=O)c2ccc(S(C)(=O)=O)c([N+](=O)[O-])c2)CC1,–,inactive
O=C(COC(=O)c1ccc(C(F)(F)F)cc1)NC(=O)C1CCCCC1,–,inactive
CS(=O)(=O)c1ccc(C(=O)OCC(=O)N2CCN(C3CCCCC3)CC2)cc1[N+](=O)[O-],16.1 µM (active),–
CC(C)CN1CCN(C(=O)COC(=O)c2ccc(S(C)(=O)=O)c([N+](=O)[O-])c2)CC1,42.4 µM (active),–
O=C(COC(=O)c1ccc2ncsc2c1)NC(=O)C1CCCCC1,–,inactive
C[S+](=O)([O-])c1ccc(C(=O)OCC(=O)N2CCNC(=O)C2)cc1[N+](=O)[O-],–,inactive
CS(=O)(=O)c1ccc(-c2nnc(-c3ccccc3)s2)cc1[N+](=O)[O-],–,inactive
C[S+](=O)([O-])c1ccc(C(=O)OCC(=O)NC2C3CC4CC(C3)CC2C4)cc1 (stereo not given),–,inactive
CS(=O)(=O)c1ccc(C(=O)OCC(=O)N2CCc3ccccc32)cc1[N+](=O)[O-],51.8 µM (active),–
CC1CCN(C(=O)COC(=O)c2ccc(S(C)(=O)=O)c([N+](=O)[O-])c2)CC1,9.8 µM (active),–
CCc1nc(-c2ccc(S(C)(=O)=O)c([N+](=O)[O-])c2)sc1C(=O)NC1C2CC3CC(C2)CC1C3 (stereo not given),3 µM (active),–
Cc1nc(-c2ccc(S(C)(=O)=O)c([N+](=O)[O-])c2)sc1C(=O)NC1C2CC3CC(C2)CC1C3 (stereo not given),4 µM (active),–
CS(=O)(=O)c1ccc(C(=O)OCC(=O)N2CCC(Cc3ccccc3)CC2)cc1[N+](=O)[O-],8.2 µM (active),–
CS(=O)(=O)c1ccc(C(=O)OCC(=O)N2CCN(c3ccccc3)CC2)cc1[N+](=O)[O-],24.7 µM (active),–
